Screening data deposited in PubChem by several laboratories.
PostGolgi ctrl – inhibits growth of the yeast control strain; efflux-deficient yeast background strain, growth absorbance A615, 16 h; inhibition, % at 10 µM; 98,000 tested, 5% active
PostGolgi yeast – growth inhibition of a yeast mutant, post-Golgi transport screen; post-Golgi transport phenotypic cell assay; inhibition, % at 10 µM; 98,000 tested, 0.9% active;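 further: yeast cells grown in 1536-well plates; yeast grown about 18 h at 30C before absorbance read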
Pyk2 oligo antag – blocks oligomerization of human Pyk2 in cells; z-score (the deposit names both 25 µM and 10 µM); 99,000 tested, 0.83% active; Q293 cells, Pyk2 FERM NanoBiT luminescence; active compounds read low;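 active means Z-score of -3 or lower, scaled per plate to the spread of control and sample wells; inactive means z-score above -3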;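 further: negative z-score means lost luminescence so less FERM oligomerization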
Target sequence (Q14289 whole entry, looked up): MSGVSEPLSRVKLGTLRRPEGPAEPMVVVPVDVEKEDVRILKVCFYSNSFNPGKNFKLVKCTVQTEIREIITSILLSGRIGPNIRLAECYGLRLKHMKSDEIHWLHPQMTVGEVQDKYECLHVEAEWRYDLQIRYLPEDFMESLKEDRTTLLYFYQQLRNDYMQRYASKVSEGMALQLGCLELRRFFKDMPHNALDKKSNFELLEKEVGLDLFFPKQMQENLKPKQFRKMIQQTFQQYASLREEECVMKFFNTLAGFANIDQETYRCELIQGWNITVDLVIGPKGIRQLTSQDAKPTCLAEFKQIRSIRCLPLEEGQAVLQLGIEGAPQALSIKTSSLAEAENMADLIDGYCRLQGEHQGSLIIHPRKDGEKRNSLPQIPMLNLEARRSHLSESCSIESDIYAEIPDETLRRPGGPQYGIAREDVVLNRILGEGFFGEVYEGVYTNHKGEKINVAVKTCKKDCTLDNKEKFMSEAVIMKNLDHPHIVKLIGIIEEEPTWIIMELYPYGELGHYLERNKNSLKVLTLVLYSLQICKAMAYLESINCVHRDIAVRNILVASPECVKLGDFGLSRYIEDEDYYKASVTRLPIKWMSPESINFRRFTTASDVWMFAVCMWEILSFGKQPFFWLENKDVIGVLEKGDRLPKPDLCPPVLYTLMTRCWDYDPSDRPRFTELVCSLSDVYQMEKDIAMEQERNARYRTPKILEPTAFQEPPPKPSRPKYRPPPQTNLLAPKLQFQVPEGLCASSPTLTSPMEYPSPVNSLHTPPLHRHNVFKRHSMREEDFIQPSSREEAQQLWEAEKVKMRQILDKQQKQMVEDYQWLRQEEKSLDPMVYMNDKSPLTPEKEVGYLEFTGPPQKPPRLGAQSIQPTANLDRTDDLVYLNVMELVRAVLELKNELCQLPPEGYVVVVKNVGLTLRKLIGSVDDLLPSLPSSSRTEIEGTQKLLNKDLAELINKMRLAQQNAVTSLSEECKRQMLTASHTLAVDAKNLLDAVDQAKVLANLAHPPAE
Cav32 inh – blocks human Cav3.2 T-type calcium channel | Cav3.2-expressing cells, Fluo-4 calcium fluorescence FDSS; active compounds read low | 100,000 tested, 4% active | O95180 | B-score at 10 µM;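 active means single-dose well whose peak fluorescence ratio is a statistical outlier from its plate by either plate-standardised score or position-corrected B-score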
The depositor's hits bear a star; . = no result given. A selection: hits, their analogues and other compounds. The true share with any hit is near 8%. Unless noted, no stated cut-off is given here; in the data, active means inhibition above about 30%; inactive means the rest.

SMILES | PostGolgi ctrl | PostGolgi yeast | Pyk2 oligo antag | Cav32 inh
CSc1cccc(NC(=O)Nc2ccccc2)c1 | 48* | -4 | 0.18 | -2.3
O=C(CSc1ncnc2sc3c(c12)CCCC3)c1ccco1 | 46* | 0 | -0.98 | .
COc1ccc(OC)c(S(=O)(=O)n2cnc3cc(C)c(C)cc32)c1 | 30* | 5 | 0.77 | 0.2
OCc1nc2ccccc2n1C/C=C/c1ccccc1 | 2 | 1 | 0.52 | -2.4
CN1CCN(Cc2cccc(Oc3ccccc3)c2)CC1 | 1 | 21 | 1 | -0.92
CC1Sc2ccccc2N(CC(=O)N(C(C)C)C(C)C)C1=O (stereo not given) | 14 | 11 | -0.03 | 0.059
CCSc1nc2c(cnn2-c2ccc(C)c(C)c2)c(=O)[nH]1 | -7 | 4 | . | 0.0083
O=C(c1cn(-c2ccccc2)nc1-c1cccs1)N1CCN(c2ccccc2)CC1 | 44* | -1 | 1 | -3.7
Cc1ccc(C)c(N2CCN(C(c3ccc(N(C)C)cc3)c3nnnn3C(C)(C)C)CC2)c1 (stereo not given) | . | . | -0.11 | -5.5*
COc1ccc(C2=NOC(C(=O)Nc3cc(C)on3)C2)cc1 (stereo not given) | 35* | 4 | . | 0.45
COc1cc(OC)c(OC)cc1/C=N/N(C)c1ccccc1 | 45* | 2 | -1 | -1.1
COc1ccccc1NC(=O)C1CCCN(c2nc(C)cc(C)n2)C1 (stereo not given) | . | . | -0.38 | 0.027
O=C(Oc1c(Cl)cc(Cl)c2ccccc12)N1CCCC1 | 32* | 3 | -0.4 | -1.1
O=C(Cn1cnc2c(nnn2Cc2ccc(F)cc2)c1=O)NCc1ccco1 | -15 | -5 | 1.1 | -4.2*
CC1CCN(C(=O)C2CCN(C(=O)c3cc4sccc4n3Cc3ccc(F)cc3)CC2)CC1 | 29 | 2 | -0.24 | -4.1*
Cn1c(Sc2ccc(Cl)cc2)c(C=O)c2ccccc21 | 37* | 8 | -2.2 | -0.34
Cc1ccc(C(=O)OCCc2c(C)[nH]n(-c3ccccc3)c2=O)cc1 | 10 | 3 | 2.2 | -0.026
COc1ccc(Nc2nc(NCCO)nc(OC)n2)cc1 | -5 | 10 | 1.6 | 0.44
O=C(NCC(c1cccnc1)N1CCN(c2ccc(F)cc2)CC1)c1ccc(F)cc1 (stereo not given) | 17 | 2 | 0.89 | -0.46
CCCN(CC1CC1)c1nc(N)c2c(N)nc(OC)cc2c1C#N | 35* | 8 | -1.1 | 2.1
Cc1cc(C)nc(SC2=CS(=O)(=O)c3ccccc32)n1 | 3 | -4 | -0.89 | 0.26
CCC(C(=O)NCc1ccco1)N(C(=O)CNS(=O)(=O)c1ccccc1)c1ccc(OC)cc1 (stereo not given) | -4 | -2 | -0.08 | 0.38
Cc1ccc(Cn2c(=O)c3c(nc4n3CCCN4Cc3ccccc3)n(C)c2=O)cc1 | 39* | 6 | -0.17 | -2.1
COc1ccc(-n2c(C)n[nH]c2=O)cc1OC | 3 | -8 | 0.18 | -0.58
COc1cccc(Nc2nnc(SCc3cc([N+](=O)[O-])cc4c3OCOC4)s2)c1 | 6 | -1 | -3.3* | .
SMILES | PostGolgi ctrl | PostGolgi yeast | Pyk2 oligo antag | Cav32 inh
CCO[C@H]1OC(C(=O)O)=C[C@@H](C)[C@@H]1CCCO | . | . | . | 0.67
CC(=O)N1c2ccccc2C(C)CC12CCCCC2 (stereo not given) | 13 | 2 | -0.55 | -1.7
O=C(c1cc2sccc2n1Cc1ccc(F)cc1)N1CCCc2ccccc21 | . | . | -2.1 | -3.8*
CC1Cc2ccccc2N1C(=O)Cn1cc([N+](=O)[O-])cn1 (stereo not given) | 0 | -6 | 0.09 | 0.029
COc1cc(C2CC(=O)c3c([nH]c(C(=O)OCCOC(C)C)c3C)C2)cc(OC)c1OC (stereo not given) | 16 | -1 | . | -4.7*
COCCn1c(-c2ccc(OC)cc2)cnc1SCC(=O)Nc1cccc2ccccc12 | 28 | 7 | -0.97 | -8.1*
Cc1ccc(Cn2ncc3c(N4CCN(c5ccccc5C)CC4)ncnc32)cc1 | 12 | -4 | 0.16 | -5.6*
Cc1cccc(OCC(=O)Nc2ccccc2N2CCN(C(=O)C(C)C)CC2)c1C | 42* | 3 | 0.1 | -4.9*
Cc1cc(N2CCC(C)CC2)nc(SCC(=O)c2ccccc2)n1 | . | . | -2.6 | -4.7*
c1ccc(Cn2nnnc2C(c2ccccc2)N2CCN(c3nc4ccccc4s3)CC2)cc1 (stereo not given) | 1 | -1 | -4.1* | -0.035
C/C(CC(=O)NCc1ccco1)=N\NC(=O)C(c1ccccc1)c1ccccc1 | 10 | -2 | 0.26 | -1.6
Cc1ccccc1OCC(=O)Nc1sc(C(=O)Nc2cccc(C)c2C)c(C)c1C#N | -2 | -2 | 0.18 | 0.081
CN(C)C(=O)Cn1c(SCC(=O)NC2CCCCC2)nc2ccccc21 | 8 | -2 | 0.08 | 0.33
C=CCc1ccc(OCCOCCOc2ccccc2[N+](=O)[O-])c(OC)c1 | 8 | 29 | -0.79 | -4.6*
COc1ccc(C2CC(c3ccccc3)n3nnnc3N2)cc1 (stereo not given) | -1 | -3 | 0.52 | -0.012
O=C(NCCNc1ccc([N+](=O)[O-])cc1C(F)(F)F)c1ccccc1F | -3 | -3 | -0.36 | -2.3
C=C(C)Cn1c(SCC#N)nc2ccccc2c1=O | 4 | 12 | -0.18 | .
CCn1nc(C)c(NS(=O)(=O)c2ccccc2)c1C | 7 | 3 | 0.74 | 1.4
O=C1NCCC12C(=O)Nc1ccccc12 (stereo not given) | . | . | . | 0.016
CCCCc1sc(-c2c(C#N)c(N)nc3c2CCCCC3)cc1[N+](=O)[O-] | 18 | -3 | -2.2 | -4.8*
Cc1ccc(-c2cc(C(=O)NCc3cnn(C)c3C)c3cc(Br)ccc3n2)cc1 | 50* | -9 | -0.4 | -0.6
COC(=O)[C@@H]1C[C@@]2(O)[C@H](O)[C@H](O)[C@H](O)C[C@H]2N1CC1CC1 | . | . | . | 0.11
CCOCCCNC(=O)C(c1ccc(Cl)cc1)N1CCC2(CC1)OCCO2 (stereo not given) | 1 | -4 | 0.48 | 1.7
CC1Cc2ccccc2N1Cc1nc2cc(C(F)(F)F)ccc2c(=O)[nH]1 (stereo not given) | 6 | 9 | 0.37 | -1.1
O=C(NC(NCC1CCCO1)C(Cl)(Cl)Cl)c1cccc2ccccc12 (stereo not given) | 1 | 27 | 0.68 | -5*
SMILES | PostGolgi ctrl | PostGolgi yeast | Pyk2 oligo antag | Cav32 inh
Cc1ccc(S(=O)(=O)/N=C(\N)Nc2nc(C)c3cc(C)c(C)cc3n2)cc1 | 40* | -7 | -0.18 | -1.4
O=C(O)Cn1nnc(-c2cccs2)n1 | 4 | 10 | 1.5 | .
Cc1ccc(CC(=O)Nc2nc3c(s2)CCCC3)cc1 | 3 | -2 | -0.8 | -5.2*
Cc1ccc(S(=O)(=O)N(CC(=O)N2CCC(C(N)=O)CC2)c2cccc(C(F)(F)F)c2)cc1 | 5 | 43* | -0.97 | 0.33
O=C(CN(C(=O)Cn1nnc(-c2ccccc2F)n1)c1cccc2c1CCCC2)NCc1ccccc1 | 18 | 1 | -1.4 | -6.1*
CC(=O)N1C2CCCCC2S[C@H]2CCCCC21 (stereo not given in full) | 0 | -6 | 1.4 | 0.59
COc1ccc2nc3c(cc2c1)c(NC(=O)c1cccs1)nn3CC(C)C | 37* | 10 | -3.4* | .
C=CCOc1ccc(CNn2c(C)n[nH]c2=S)cc1OC | 1 | -2 | 1.1 | 0.37
COc1ccc(NC(=O)C(CC(C)C)NC(=O)c2ccccc2C)cn1 (stereo not given) | 3 | -2 | -0.16 | 0.29
COc1ccc(OCCCC(=O)N2CCCc3ccccc32)cc1 | 34* | -6 | 0.86 | -1.1
